# Only some compounds are listed: those with a hit (about 19% of all), similar ones and a draw of the others.
# DT40 TDP1 no CPT: qHTS for Inhibitors of human tyrosyl-DNA phosphodiesterase 1 (TDP1): qHTS in cells in absence of CPT; 15% of 420,000 active; DT40 Tdp1-/- hTDP1 cells, no CPT, ATP luminescence, 48 h; Potency, µM (doses to about 46.2 µM), most hits filed as inhibitors; further: nearly all actives have a fitted effect of over 55% in size
#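 Stably hTDP1-transfected Tdp1-null chicken DT40 cells were treated with library compounds minus camptothecin and grown for at least 48 hr at 37 °C, after which cellular ATP was quantified by luminescence.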
# TDP1 cell CPT: DT40-hTDP1 cell growth loss with CPT; Potency, µM (doses to about 46.2 µM), actives largely listed as inhibitors; chicken DT40 Tdp1-/-;hTDP1 cells + 20 nM CPT, ATP luminescence, 48 h; 12% of 420,000 active; AID 686979; further: nearly all actives have a fitted effect of over 55% in size
#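 Cell growth measured by CellTiter-Glo luminescence after a minimum 48 h, 37 C compound exposure with 20 nM CPT in Tdp1-knockout DT40 cells stably expressing hTDP1, seeded 400/well; qHTS titration format.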
# HT1080-NT tox: kills 2HG-producing HT-1080-NT fibrosarcoma cells | 1.6% of 360,000 active | HT-1080-NT fibrosarcoma viability, CellTiter-Glo ATP luminescence, 48 h | AID 686970 | Potency, µM (series often up to 46.1 µM), hits mostly cytotoxic;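 further: NT is the 2HG producing partner of a matched IDH1 knockdown line; nearly all actives have a fitted effect of over 55% in size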
#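 Read-out is CellTiter-Glo luminescence after 10 minutes at room temperature, following 48 hours' compound treatment of HT-1080-NT cells (750 cells/well, RPMI, 5% FBS, 37 degrees C).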
# IL-1B inflam inh: inflammasome signaling inhibition, IL-1 beta readout; THP-1 LPS/ATP IL-1B secretion, AlphaLISA, 16 h; active compounds read low; activity change, % at 57.5 µM; 4.7% of 360,000 active; AID 743279; in the data active means activity change below about -50%; inconclusive means mostly about -30% to -49%
#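 Secreted IL-1B measured by AlphaLISA bead assay after 16 h compound exposure of THP-1 cells; compounds (final up to 57.5 uM) added 1 h before LPS (250 ng/mL) and ATP (1.25 mM) stimulation; lower signal means less secretion.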
# HT1080 IDH1KD tx: HT-1080 IDH1 knockdown cell toxicity (counter line); HT-1080 IDH1 knockdown viability, ATP luminescence, 48 h; Potency, µM (titrated, usually from 46.1 µM), most hits filed as cytotoxic; 2% of 360,000 active
#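 In this qHTS, HT-1080 cells depleted of IDH1 are exposed for 48 h at 37 °C to compound titrations. Toxicity is scored from CellTiter-Glo luminescence, with DMSO as full viability and medium alone as none.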
# A number is an active result; i = inactive; ? = inconclusive; nt = not tested or not shown; [ ] = another dose, or the depositor's remark. Unless noted, the call rests on the fitted dose curve; in most records, active means well fitted curve in the direction sought with a large enough effect; inconclusive means small, poorly fitted or top-dose-only effect, or another doubt; inactive means no such curve, though single readings can be large; an effect the other way counts as inactive or inconclusive.
SMILES,DT40 TDP1 no CPT,TDP1 cell CPT,HT1080-NT tox,IL-1B inflam inh,HT1080 IDH1KD tx
Cc1cc(C)nc(SCC(=O)Nc2ccnc3ccccc23)n1,0.651µM,1.64µM,i,?,i
COc1ccccc1C(=O)Nc1c(C(=O)N2CCN(c3ccccc3F)CC2)oc2ccccc12,16µM,16µM,nt,nt,nt
COc1ccc(CNc2nnnn2C)c(OC)c1,i,i,i,i,i
Cc1ccc(C)c(S(=O)(=O)N2CCCC2CNC(=O)C(=O)NCC2CCCO2)c1 (stereo unspecified),i,i,i,i,i
CC(=O)Cn1ncc(N2CCCCC2)c(Cl)c1=O,i,i,i,i,i
CCCN(CCC)C(=O)/C=C/c1cccc([N+](=O)[O-])c1,?,?,i,i,i
COc1ccc(-c2nc(C)c(C(C)=O)n2O)cc1,?,i,i,?,i
COC(=O)[C@@H]1CCCN1Cc1ccc2c(c1)CN(Cc1ccccc1F)CCO2,i,i[9.04 µM],nt,nt,nt
CCOc1cc(S(=O)(=O)NCCCN2CCOCC2)ccc1F,i,i,i,i,i
NC(Cc1ccc(F)cc1)c1csc(NC(=O)NC(c2ccccc2)c2ccccc2)n1 (stereo unspecified),13µM,15µM,18µM,-53,16µM
Cc1ccc(C2CC(c3cccs3)=NN2C(=O)CSC2=NN3CCCC(=O)N=C3S2)cc1 (stereo unspecified),?,13µM,i,i,i
CCOC(=O)C1CCCN(C(=O)c2cccc(S(=O)(=O)N(Cc3ccccc3)c3ccccc3OC)c2)C1 (stereo unspecified),16µM,23µM,i,i,i
O=C(/C=C/c1ccc([N+](=O)[O-])cc1)c1ccccc(=O)c1O,3.26µM,2.59µM,6.51µM,-98.0,5.8µM
CN(C)c1ccc(C=Cc2nccc3ccccc23)cc1,?,?,?,i,20.6µM
COC(=O)Nc1ccc2ncn(C)c(=O)c2c1,i,i,i,i,i
COc1ccc(/C=N/NC(=O)c2sccc2OCc2ccc(F)cc2)cc1OC,23µM,16µM,i,i,i
CCN(CC(=O)NCc1ccc(Cl)cc1)C(=O)CSc1cc(C)ccc1C,?,?,i,-57.5,i
COc1ccc(/C=C2\SC(=O)N(CC(=O)NC3C=CS(=O)(=O)C3)C2=O)cc1 (stereo unspecified),?,?,i,i,i
C=CC[C@@H](CC(=O)N(CCO)Cc1ccccc1)C(=O)N[C@H](COC(=O)[C@@H](CC=C)Cc1ccc(F)cc1)Cc1ccccc1,23.1µM,?,?,-63.5,?
COc1ccc(C)cc1NC(=O)c1ccc(=O)n(Cc2ccccc2)c1,23µM,?,nt,nt,nt
Cc1noc2ncnc(N3CCCCC3)c12,?,i,i,i,i
COc1ccc(/C(C)=N\O)cc1OC,i,i,i,i,i
COC(=O)c1c[nH]c(=S)n1Cc1ccccc1,i,i,i,i,i
O=C(c1ccccc1)C1N=NCC1c1ccc(Cl)cc1 (stereo unspecified),?,i,i,i,i
CCC(O)(CC)C(=O)NN(C(=O)CCl)c1ccccc1,14.6µM,13µM,i,-81.6,?
SMILES,DT40 TDP1 no CPT,TDP1 cell CPT,HT1080-NT tox,IL-1B inflam inh,HT1080 IDH1KD tx
CO/N=C(\Cn1ncc(N2CCCC2)c(Cl)c1=O)c1ccc(Cl)cc1,23µM,29µM,i,i,i
O=C(CSC1=Nc2ccccc2C2=NC(Cc3c[nH]c4ccccc34)C(=O)N12)NC1CCCCC1 (stereo unspecified),i,i,i,i,i
COc1ccc(Cc2nc3ccc(C(=O)NC4CCOC4)cc3o2)cc1OC (stereo unspecified),?,11.6µM,i,i,i
O=C(CSC1=NCCS1)Nc1ccc2ccccc2c1,i,i,i,i,i
Cc1ccc(S(=O)(=O)NC(=O)Nc2ccc(Cl)cn2)cc1,i,i,i,i,i
CC(=O)Nc1ccc(NC(=O)CSc2nc(N)c(NC(=O)c3ccccc3F)c(=O)[nH]2)cc1,i,i,i,i,i
O=C1N/C(=N/N=C/c2ccccc2O)SC1Cc1ccc(F)cc1 (stereo unspecified),0.029µM,0.18µM,?,i,23µM
CCN1C(=NCCOC)N[C@@H](c2ccccc2)[C@H](C(=O)OC)[C@H]1C,i,?,i,i,i
C[C@@H]1CN([C@H](C)CO)C(=O)CCCn2nncc2CO[C@H]1CN(C)S(=O)(=O)c1ccc(Oc2ccccc2)nc1,i,i,i,i,i
O=C(CC1C(=O)N(c2ccccc2)C(=O)N1C1CCCCC1)Nc1ccccc1 (stereo unspecified),i,i,i,i,i
COC(=O)c1ccccc1NC(=O)c1ccnn1C,i,i,i,i,i
CCC1NC(=O)c2cc3ccccc3cc2-n2c1nc1ccc(F)cc1c2=O (stereo unspecified),23µM,?,i,i,i
CC1CC(C)CN(C(=O)CNC(=O)c2sc3ccccc3c2Cl)C1 (stereo unspecified),23µM,?,i,-57,i
O=C(NCc1ccc(Cl)cc1Cl)c1cccc(N2CCCS2(=O)=O)c1,?,16.4µM,nt,nt,nt
CCCn1nc(NC(=O)COC)c2cc3cccc(C)c3nc21,16µM,?,i,i,i
CC(C)CC(C(=O)NC(C)(C)C)N(Cc1ccccc1Cl)C(=O)c1snc(C(N)=O)c1N (stereo unspecified),?,?,i,i,i
CN1CCN(C(=O)C2=C[C@@H](C3CCCCC3)C[C@@H](OCCCCO)O2)CC1,i,i,i,i,i
S=C(Nc1ccccc1Cl)N1CCN(c2ccccn2)CC1,i,i,i,i,i
C[C@]12c3[nH]c4ccccc4c3CCN1C(=O)C(CC(=O)NCCCn1ccnc1)C[C@@H]2C(=O)N1CCCCC1 (stereo partly specified),i,i,i,i,i
CN(C)CC(C)(O)c1ccc2c(c1)CN(Cc1cnn(-c3ccccc3)c1)CCO2 (stereo unspecified),i,i[9.04 µM],nt,nt,nt
Cc1ccc(C)c(N2CCN(C(=O)CCc3nc(-c4cccc(Cl)c4)no3)CC2)c1,i,?,i,i,i
CCN(Cc1cccc(S(=O)(=O)O)c1)c1ccc(C(=C2C=CC(=[N+](CC)Cc3cccc(S(=O)(=O)O)c3)C=C2)c2ccc(O)cc2S(=O)(=O)O)cc1,i,i,nt,nt,nt
Cc1cc(OCCCC(=O)NCCc2nnc3ccccn23)ccc1Cl,16µM,?,i,i,i
O=C(Cn1ncc2c3ccccc3n(Cc3ccccc3F)c2c1=O)NCCCc1ccccc1,18.4µM,?,nt,nt,nt
CCOC(=O)c1cccc(NC(=O)c2cc3sccc3n2Cc2ccc(Cl)cc2)c1,18µM,?,nt,nt,nt
CCN(CC)S(=O)(=O)c1cc(NC(=O)C2CC(=O)N(Cc3ccccc3)C2)ccc1Cl (stereo unspecified),16µM,?,i,i,i
